Source: PubChem BioAssay AID1259349 (Broad Institute, 2017)
“And” between values parts separate entries of the source, which are not always exact repeats. Identical values can stand only once. The campaign covered roughly 17,000 compounds. About 1,100 (6.5%) were called active. The sample holds actives, similar compounds and a random draw of the others, so the mix is not that of the screen.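 The calls were made as follows: active = z-score of -3 or lower, meaning strong loss of probe binding signal; inactive = the rest.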 A structure can be active in one record and inactive in another.

The compounds below were run against Insulin-degrading enzyme (Homo sapiens) (UniProt P14735) (assay: displacers of FL-6b probe from IDE – biochemical, fluorescence anisotropy, probe displacement, primary screen (AID 1259349;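 also: His-tagged human IDE residues 42-1019 made in E. coli with 30 nM FL-6b probe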)). Conditions: purified IDE, FL-6b probe fluorescence polarization; at 20 µM; stronger effect = lower value.
Sequence of Insulin-degrading enzyme (Homo sapiens) (P14735 42-1019 limits assumed): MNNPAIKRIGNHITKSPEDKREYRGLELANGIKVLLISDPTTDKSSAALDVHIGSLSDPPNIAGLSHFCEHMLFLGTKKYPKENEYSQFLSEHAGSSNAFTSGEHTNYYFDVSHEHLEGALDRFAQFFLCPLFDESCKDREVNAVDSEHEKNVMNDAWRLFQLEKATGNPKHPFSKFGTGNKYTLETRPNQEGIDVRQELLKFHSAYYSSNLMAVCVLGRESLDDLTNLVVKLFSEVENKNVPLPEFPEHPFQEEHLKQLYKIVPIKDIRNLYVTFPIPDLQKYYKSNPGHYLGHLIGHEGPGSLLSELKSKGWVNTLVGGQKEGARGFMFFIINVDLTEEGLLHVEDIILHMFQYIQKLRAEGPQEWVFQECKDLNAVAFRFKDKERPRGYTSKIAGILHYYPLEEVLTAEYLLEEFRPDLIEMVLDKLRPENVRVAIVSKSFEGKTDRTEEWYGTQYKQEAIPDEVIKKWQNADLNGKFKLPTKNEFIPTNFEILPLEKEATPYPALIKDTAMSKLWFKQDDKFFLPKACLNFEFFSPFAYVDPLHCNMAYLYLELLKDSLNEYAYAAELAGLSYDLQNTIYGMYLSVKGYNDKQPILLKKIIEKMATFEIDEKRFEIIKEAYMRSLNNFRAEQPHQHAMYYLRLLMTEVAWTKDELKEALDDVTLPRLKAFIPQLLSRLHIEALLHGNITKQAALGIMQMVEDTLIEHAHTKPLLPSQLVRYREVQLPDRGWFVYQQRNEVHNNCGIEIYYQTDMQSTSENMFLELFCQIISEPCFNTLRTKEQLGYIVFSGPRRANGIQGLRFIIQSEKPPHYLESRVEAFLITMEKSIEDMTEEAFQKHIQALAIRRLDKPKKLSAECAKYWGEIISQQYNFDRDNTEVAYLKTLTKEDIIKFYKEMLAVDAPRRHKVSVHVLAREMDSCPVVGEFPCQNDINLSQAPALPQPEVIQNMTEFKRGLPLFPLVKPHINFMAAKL
With `C[C@H](NC(=O)C[C@H]1CC[C@H]2[C@@H](COC[C@H](O)CN2C(=O)Nc2cccc(Cl)c2)O1)c1ccccc1` the z-score was 1.23 (inactive).
With `COc1cccc(NC(=O)N2[C@@H]3CNC[C@H]2C3c2ccc(-c3ccncc3)cc2)c1` (some centres not stated) the z-score was 0.421 (inactive) and 0.471 (inactive).
For `COCCN(C[C@H]1[C@H](c2ccccc2)[C@@H](CO)N1C(C)=O)C(=O)c1cccnc1`, the z-score was -0.97 (inactive).
For `Cc1cccc(-c2ccc([C@@H]3[C@H]4CN(C(=O)c5ccccc5)CC(=O)N4[C@H]3CO)cc2)c1`, the z-score was -8.7 (active).
With `O=C(c1ccncc1)N1CCCCN2[C@H](CO)[C@@H](c3ccc(C#Cc4ccccn4)cc3)[C@H]2C1` the z-score was -2.35 (inactive).
`C[C@H]1CN([C@@H](C)CO)S(=O)(=O)c2ccc(C#CC3(O)CCCC3)cc2O[C@@H]1CN(C)C(=O)Nc1cccc(F)c1` was tested, and the z-score was -0.533 (inactive).
With `COCC#Cc1ccc([C@@H]2[C@@H](CO)N3CCCCN(C(=O)COC)C[C@@H]23)cc1` the z-score was 1.49 (inactive).
With `CN(C)C(=O)c1cccc(-c2ccc(C3[C@@H]4CN(S(=O)(=O)c5ccc(F)cc5)C[C@H]3N4)cc2)c1` (some centres not stated) the z-score was 4.34 (inactive) and 3.12 (inactive).
With `Cc1ccccc1-c1ccc([C@H]2[C@@H](CO)N3C(=O)CN(C(=O)c4ccncc4)C[C@H]23)cc1` the z-score was -10 (active).
In the case of `CC(=O)N1CCCCN2[C@H](C1)[C@@H](c1ccc(-c3ccc(F)cc3)cc1)[C@@H]2CO`, the z-score was 0.352 (inactive).
With `Cn1cnc(S(=O)(=O)N2C[C@@H]3N[C@H](C2)C3c2ccc(-c3ccccc3F)cc2)c1` (some centres not stated) the z-score was 0.547 (inactive) and 0.421 (inactive).
`O=C(C[C@@H]1CC[C@H]2NC[C@H](O)COC[C@@H]2O1)NCCN1CCCCC1` was tested, and the z-score was 0.878 (inactive).
In the case of `COc1ccccc1-c1ccc([C@@H]2[C@@H](CO)N3CCCCN(S(=O)(=O)c4cn(C)cn4)C[C@H]23)cc1`, the z-score was -2.23 (inactive).
In the case of `CN(C)C(=O)c1cccc(-c2ccc([C@H]3[C@H](CO)N4C(=O)CN(C(=O)Cc5ccccc5)C[C@@H]34)cc2)c1`, the z-score was 3.83 (inactive).
With `CCCNC(=O)N1[C@@H]2CNC[C@H]1C2c1ccc(-c2ccccc2)cc1` (some centres not stated) the z-score was 0.774 (inactive) and 1.73 (inactive).
`O=C(c1ccc(F)cc1)N1CCCCN2[C@@H](CO)[C@H](c3ccc(-c4ccccc4)cc3)[C@@H]2C1` was tested, and the z-score was -0.452 (inactive).
For `O=C1C[C@@H](c2ccccc2)C(=O)N[C@H](c2ccc(F)cc2)C/C=C\CCN1`, the z-score was 1 (inactive).
In the case of `CCCC#Cc1ccc([C@H]2[C@H](CO)N3CCCCN(S(=O)(=O)CC)C[C@@H]23)cc1`, the z-score was 3.45 (inactive).
`Cc1ccc(S(=O)(=O)Nc2ccc3c(c2)C(=O)N([C@H](C)CO)C[C@@H](C)[C@H](CN(C)S(=O)(=O)c2cccs2)OCCCC[C@@H](C)O3)cc1` was tested, and the z-score was -0.652 (inactive).
In the case of `N#Cc1cccc(-c2ccc(C3[C@H]4CNC[C@@H]3N4Cc3cncnc3)cc2)c1` (some centres not stated), the z-score was 1.3 (inactive).
For `C[C@H](CO)N1C[C@H](C)[C@H](CN(C)C(=O)Nc2cccc(Cl)c2Cl)OCc2ccccc2-c2ccccc2C1=O`, the z-score was -1.18 (inactive).
In the case of `COc1cccc(S(=O)(=O)N2CCCCN3[C@H](C2)[C@@H](c2ccc(C4=CCCCC4)cc2)[C@@H]3CO)c1`, the z-score was 2.68 (inactive).
With `CCCNC(=O)N1CC(=O)N2[C@H](C1)[C@@H](c1ccc(C#Cc3ccccc3)cc1)[C@@H]2CO` the z-score was -4.24 (active).
`Cc1ccccc1-c1ccc([C@H]2[C@@H](CO)N3C(=O)CN(C(=O)c4ccncc4)C[C@@H]23)cc1` was tested, and the z-score was -3.52 (active).
`N#C[C@@H]1N[C@H](CO)[C@@H]1c1ccc(/C=C/c2ccccc2)cc1` was tested, and the z-score was 0.0442 (inactive).
For `CC(C)C#Cc1ccc([C@H]2[C@H](CO)N3CCCCN(C(=O)NC(C)C)C[C@@H]23)cc1`, the z-score was 0.103 (inactive).
In the case of `CO[C@@H]1CN(C)C(=O)c2ccc(NS(=O)(=O)c3c(C)noc3C)cc2OC[C@H](C)NC[C@@H]1C`, the z-score was 1.77 (inactive).
`O=C(c1ccc(F)cc1)N1CCCCN2[C@H](C1)[C@@H](c1ccc(C#CC3(O)CCCC3)cc1)[C@@H]2CO` was tested, and the z-score was -3.65 (active).
In the case of `CC(C)NC(=O)N1[C@H](C#N)[C@@H](c2ccc(-c3ccc(F)cc3)cc2)[C@H]1CO`, the z-score was 2.54 (inactive).
With `N#C[C@H]1[C@H](c2ccccc2-c2ccc(F)cc2)[C@H](CO)N1C(=O)Cc1ccncc1` the z-score was 2.04 (inactive).
For `O=C(c1cccnc1)N1CC(=O)N2[C@H](C1)[C@H](c1ccc(-c3ccccc3F)cc1)[C@@H]2CO`, the z-score was -1.28 (inactive).
With `Cc1ccc(-c2ccc([C@H]3[C@H](CO)N4C(=O)CN(S(=O)(=O)c5cccc(F)c5)C[C@@H]34)cc2)cc1` the z-score was 1.91 (inactive).
`COc1ccc(CN(C)C[C@@H]2Oc3ccc(NC(=O)Nc4ccc5c(c4)OCO5)cc3CC(=O)N([C@H](C)CO)C[C@H]2C)cc1` was tested, and the z-score was 1.72 (inactive).
In the case of `O=C(C[C@@H]1C=C[C@@H](NC(=O)c2ccc3c(c2)OCO3)[C@H](CO)O1)NC1Cc2ccccc2C1`, the z-score was 0.748 (inactive).
In the case of `COc1ccc(S(=O)(=O)N2CCCCN3[C@@H](CO)[C@@H](c4ccc(C#CCC(C)C)cc4)[C@@H]3C2)cc1`, the z-score was 4 (inactive).
For `O=C(Cc1cccnc1)N1CC(=O)N2[C@H](CO)[C@@H](c3ccc(/C=C/c4ccccc4)cc3)[C@H]2C1`, the z-score was -1.1 (inactive).
`CN(C)C(=O)c1ccc(-c2ccc(C3[C@@H]4CN(C(=O)Nc5ccccc5)C[C@H]3N4)cc2)cc1` (some centres not stated) was tested, and the z-score was 0.753 (inactive).
`N#C[C@H]1[C@H](c2ccc(C#Cc3ccc(F)cc3)cc2)[C@@H](CO)N1C(=O)C1CCCC1` was tested, and the z-score was 6.39 (inactive).
With `O=C(c1cccnc1)N1CC(=O)N2[C@H](CO)[C@@H](c3ccc(-c4ccc(F)cc4)cc3)[C@@H]2C1` the z-score was -1.03 (inactive).
For `O=C(c1ccccc1)N1CC(=O)N2[C@@H](CO)[C@H](c3ccc(C#CCC4CCCC4)cc3)[C@@H]2C1`, the z-score was 0.717 (inactive).
With `COc1ccccc1NC(=O)N1CC(=O)N2[C@H](CO)[C@H](c3ccc(C#Cc4ccccc4)cc3)[C@H]2C1` the z-score was -2.66 (inactive).
In the case of `COCC(=O)N1CC(=O)N2[C@@H](CO)[C@@H](c3ccc(C#CC(C)C)cc3)[C@@H]2C1`, the z-score was 1.03 (inactive).
In the case of `COc1ccccc1NC(=O)N1CC(=O)N2[C@H](C1)[C@H](c1ccc(C#Cc3ccccc3)cc1)[C@@H]2CO`, the z-score was -3.53 (active).
With `O=C(Cc1ccccn1)N1CC(=O)N2[C@H](CO)[C@H](c3ccc(C#CCC4CCCC4)cc3)[C@@H]2C1` the z-score was 0.616 (inactive).
For `N#C[C@@H]1[C@@H](c2ccc(-c3ccccc3F)cc2)[C@@H](CO)N1C(=O)c1ccccn1`, the z-score was -6.83 (active).
With `O=S(=O)(Cc1ccccc1)N1CCCCN2[C@H](CO)[C@@H](c3ccc(-c4cncnc4)cc3)[C@H]2C1` the z-score was 1.15 (inactive).
`COc1ccc(C#Cc2ccc([C@@H]3[C@@H](CO)N4C(=O)CN(C(=O)c5ccc(F)cc5)C[C@@H]34)cc2)cc1` was tested, and the z-score was 0.452 (inactive).
`N#C[C@@H]1[C@@H](c2ccc(/C=C/c3ccccc3)cc2)[C@@H](CO)N1C(=O)C1CC1` was tested, and the z-score was -0.906 (inactive).
`Cc1cccc(-c2ccc(C3[C@H]4CNC[C@@H]3N4S(=O)(=O)c3ccccc3F)cc2)c1` (some centres not stated) was tested, and the z-score was 5.33 (inactive) and 3.85 (inactive).
`COc1ccccc1NC(=O)N1[C@@H]2CNC[C@H]1C2c1ccc(-c2ccccc2C)cc1` (some centres not stated) was tested, and the z-score was -4.4 (active).
`CCN(C[C@H]1[C@H](c2ccc(-c3ccccc3)cc2)[C@H](CO)N1CC1CC1)C(C)=O` was tested, and the z-score was 2.55 (inactive).
`COCC(=O)N1CCCCN2[C@H](C1)[C@@H](c1ccc(-c3ccccc3)cc1)[C@@H]2CO` was tested, and the z-score was 1.64 (inactive).
For `Cc1ccccc1-c1ccc(C2[C@@H]3CN(C(=O)C4CCCCC4)C[C@H]2N3)cc1` (some centres not stated), the z-score was 1.9 (inactive) and -13.9 (active).
In the case of `Cc1ccc(-c2ccc([C@H]3[C@H](CO)N4CCCCN(Cc5cncnc5)C[C@@H]34)cc2)cc1`, the z-score was 3.25 (inactive).
In the case of `N#Cc1cccc(-c2ccc3c(c2)[C@H]2[C@H](CCN2Cc2ccc4c(c2)OCO4)[C@@H](CO)N3)c1`, the z-score was 1.22 (inactive).
With `O=C(C1CCC1)N1C[C@@H]2N[C@H](C1)C2c1ccc(-c2cncnc2)cc1` (some centres not stated) the z-score was 0.446 (inactive).
In the case of `COc1ccc2c3c(n(C)c2c1)[C@@H](CO)N(CC1CC1)CC31CCN(C(=O)c2cccc(F)c2)CC1`, the z-score was 0.882 (inactive).
In the case of `CN(C)C(=O)c1ccc(-c2ccc([C@H]3[C@H](CO)N4CCCCN(S(C)(=O)=O)C[C@@H]34)cc2)cc1`, the z-score was 4.37 (inactive).
In the case of `CC(C)CC#Cc1ccc([C@H]2[C@@H](CO)N3C(=O)CN(C(=O)CN4CCOCC4)C[C@H]23)cc1`, the z-score was 2.46 (inactive).
In the case of `N#Cc1ccc(-c2ccc([C@H]3[C@H](CO)N4C(=O)CN(C(=O)Cc5ccccc5)C[C@@H]34)cc2)cc1`, the z-score was 1.44 (inactive).
With `CC(C)C#Cc1ccc([C@@H]2[C@@H](C#N)N(C(=O)C3CC3)[C@@H]2CO)cc1` the z-score was 1.34 (inactive).
For `O=C(CN1CCOCC1)N1CCCCN2[C@@H](CO)[C@H](c3ccc(/C=C/c4ccccc4)cc3)[C@@H]2C1`, the z-score was -4.3 (active).
With `O=C(c1ccncc1)N1CC(=O)N2[C@H](CO)[C@@H](c3ccc(-c4cccnc4)cc3)[C@H]2C1` the z-score was 2.02 (inactive).
For `COc1ccccc1C#Cc1ccc([C@H]2[C@@H](C#N)N(C(=O)C3CCCCC3)[C@@H]2CO)cc1`, the z-score was -7.41 (active).
In the case of `COCC(=O)N1CC(=O)N2[C@H](C1)[C@@H](c1ccc(C#Cc3cccc(OC)c3)cc1)[C@@H]2CO`, the z-score was -5.09 (active).
For `O=C(Cc1ccccn1)N1CC(=O)N2[C@H](C1)[C@@H](c1ccc(-c3ccccc3)cc1)[C@@H]2CO`, the z-score was -6.31 (active).
In the case of `C[C@@H]1CN([C@H](C)CO)C(=O)c2cc(NC(=O)NC3CCCCC3)ccc2O[C@@H]1CN(C)S(C)(=O)=O`, the z-score was 0.86 (inactive).
